Here are results for six compounds from PubChem BioAssay (NCI).

Test systems include HCT-15 colon; HT29 colon; SNB-75 CNS; SNB-19 CNS; U251 CNS; PC-3 prostate; SK-MEL-5 melanoma; UACC-62 melanoma; LOX IMVI melanoma; SK-MEL-28 melanoma; SK-MEL-2 melanoma; EKVX NSCLC; SN12C renal; UO-31 renal; TK-10 renal; ACHN renal; CAKI-1 renal; A498 renal; CCRF-CEM leukemia; MOLT-4 leukemia.
Assay in all cases: NCI-60 one-dose screen, 48 h (100 = growth as untreated, 0 = no growth, -100 = all killed)
Details in all cases: 10 µM unless noted

Values joined by “and” are separate entries in the source; they are usually repeats but may differ in a detail not shown here. Equal entries are not always repeated. This is part of a sample that, as a whole, favours compounds with a hit. Of some 83,000 tested, about 20% had one in any assay.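 Results are percent growth after 48 hours of single-concentration exposure. 100 means growth as in untreated cells, lower positive values show inhibition; negative values down to -100 show cell death.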 Values without a mark were called inactive. Active and inactive are the calls of the source. How the source made its calls: active means growth percent below 10; inactive means the rest.

Consider `Cc1c(CC(=O)OCCO)cc(-c2ccc(Cl)cc2)n1-c1ccccc1`, for which the growth was 94.4% in the test with HCT-15 colon; 101% in the test on HT29 colon; 65.9% in the test with SNB-75 CNS; 95.3% in the test with SNB-19 CNS; 91.7% in the test on U251 CNS; 101% with PC-3 prostate. Further, the growth in the test with SK-MEL-5 melanoma is 88.8%; in the test on UACC-62 melanoma, 77.7%; in the test on LOX IMVI melanoma, 94%; with SK-MEL-28 melanoma, 109%; in the test with SK-MEL-2 melanoma, 103%; in the test with EKVX NSCLC it was 95.5%. Besides, the growth in the test with SN12C renal is 92.4%; in the test on UO-31 renal, 75.5%; with TK-10 renal, 115%; with ACHN renal it was 100%; in the test on CAKI-1 renal it was 87.6%; in the test with A498 renal it was 87.9%. Moreover, the values for the growth with CCRF-CEM leukemia and in the test on MOLT-4 leukemia were 99% and 91.4%, respectively.

As to `O=C1/C(=C/c2ccc(-c3cccc(C(F)(F)F)c3)o2)SC(=S)N1CCc1ccc(O)cc1`, the growth is 68.6% with HCT-15 colon; 80.4% in the test with HT29 colon; 56.7% in the test with SNB-75 CNS; 104% with SNB-19 CNS; 87.2% in the test on U251 CNS; 62.6% in the test on PC-3 prostate. The growth was 90.1% in the test with SK-MEL-5 melanoma; 59% in the test with UACC-62 melanoma; 68.7% with LOX IMVI melanoma; 95.8% with SK-MEL-28 melanoma; 56.4% in the test on SK-MEL-2 melanoma; 89% with EKVX NSCLC. Also, the growth with SN12C renal is 75.1%; in the test with UO-31 renal it was 52.9%; with TK-10 renal, 94.1%; with ACHN renal, 87.4%; in the test with CAKI-1 renal, 53.8%; in the test with A498 renal, 65.3%. In addition, the growth was 14% with CCRF-CEM leukemia and 37% with MOLT-4 leukemia.

In the case of `CCC(=C(c1ccc(OCCCN(C)C)cc1)c1ccc(OCCCN(C)C)cc1)c1ccc(Cl)cc1`, the growth is -83.3% (active) with HCT-15 colon; -74.5% (active) in the test on HT29 colon; -96.6% (active) in the test on SNB-75 CNS; -88.3% (active) in the test on SNB-19 CNS; -83.4% (active) in the test with U251 CNS; -66.2% (active) with PC-3 prostate. The growth is -96.3% (active) with SK-MEL-5 melanoma; -80% (active) with UACC-62 melanoma; -84.3% (active) in the test with LOX IMVI melanoma; -89.8% (active) with SK-MEL-28 melanoma; -72.1% (active) in the test on SK-MEL-2 melanoma; -86.8% (active) with EKVX NSCLC. The growth with SN12C renal was -94.1% (active); in the test on UO-31 renal, -93.6% (active); with TK-10 renal, -85.2% (active); in the test on ACHN renal, -95.8% (active); with CAKI-1 renal it was -96.1% (active); in the test on A498 renal, -86.3% (active). For the same compound, the growth is -67.9% (active) in the test with CCRF-CEM leukemia and -61.9% (active) in the test on MOLT-4 leukemia.

Consider `Cn1cc(-c2nc3c(F)cc4[nH]ncc4c3c3c2CCCC3)c(C(F)F)n1`, for which the growth in the test with HCT-15 colon was 66.6%; in the test with HT29 colon it was 68.4%; in the test on SNB-75 CNS, 57.6%; with SNB-19 CNS, 71.2%; in the test with U251 CNS, 80.5%; in the test with PC-3 prostate, 29%. Also, the growth in the test on SK-MEL-5 melanoma is 65.4%; in the test with UACC-62 melanoma it was 51.9%; in the test on LOX IMVI melanoma it was 62.6%; in the test on SK-MEL-28 melanoma it was 80.8%; in the test on SK-MEL-2 melanoma, 76.7%; in the test with EKVX NSCLC it was 54.5%. For the same compound, the growth in the test on SN12C renal was 66.7%; in the test with UO-31 renal, 35.8%; in the test with TK-10 renal it was 52.3%; with ACHN renal, 44.3%; in the test with CAKI-1 renal it was 37%; in the test on A498 renal it was 33.1%. Further, the growth with CCRF-CEM leukemia was 4.61% (active); with MOLT-4 leukemia, 7.32% (active).

As to `O/N=C(/c1ccccc1)c1ccc2c3c(cccc13)CC2`, the growth is 84.7% and 77.3% with HCT-15 colon; 97.5% and 86.4% in the test with HT29 colon; 74.8% and 58.4% in the test on SNB-75 CNS; 98.5% and 94.1% with SNB-19 CNS; 90.1% and 89.3% with U251 CNS; 80% and 77.5% in the test with PC-3 prostate. Also, the growth with SK-MEL-5 melanoma was 98.1% and 91.1%; with UACC-62 melanoma, 84.6% and 74.7%; with LOX IMVI melanoma, 89.6% and 89.1%; with SK-MEL-28 melanoma, 92.8% and 87.5%; in the test on SK-MEL-2 melanoma, 96.2% and 92.7%; with EKVX NSCLC it was 79.5%. Moreover, the growth in the test with SN12C renal is 93.1% and 85.7%; in the test on UO-31 renal it was 73.4% and 81.3%; with TK-10 renal, 113% and 89.7%; in the test on ACHN renal, 101% and 94.5%; in the test on CAKI-1 renal it was 71.5% and 72.5%; with A498 renal, 78.3% and 89.2%. In addition, the growth with CCRF-CEM leukemia is 75.3% and 82.8%; in the test with MOLT-4 leukemia it was 74.7% and 72.9%.

For `O=C(/C=C/c1ccc([N+](=O)[O-])cc1)c1ccccc1`, the growth was 77.2% in the test with HCT-15 colon; 50.7% with HT29 colon; 83.4% in the test on SNB-75 CNS; 98.5% in the test on SNB-19 CNS; 80.8% with U251 CNS; 77.5% with PC-3 prostate. The growth is 94.5% with SK-MEL-5 melanoma; 94.9% with UACC-62 melanoma; 61.4% with LOX IMVI melanoma; 103% in the test with SK-MEL-28 melanoma; 91.1% with SK-MEL-2 melanoma; 90.8% with EKVX NSCLC. In addition, the growth was 99.8% with SN12C renal; 74.8% in the test with UO-31 renal; 68.9% with TK-10 renal; 99.6% in the test on ACHN renal; 96.2% with CAKI-1 renal; 103% with A498 renal. The figures for the growth in the test on CCRF-CEM leukemia and in the test on MOLT-4 leukemia were 76.7% and 55.1%, respectively.
